Results filed as inconclusive are left out. Calls of active or inactive are those of the source. Calls come from the whole dose curve; as a rule, active = well fitted inhibition curve with a large enough effect; inconclusive = small, poorly fitted or top-dose-only effect; inactive = no such curve, though single readings can be large or run the other way.
assay: InCell qHTS Assay for Inhibitors of the mTORC1 Signaling Pathway in MEF (Tsc2-/-, p53-/-) Cells: Hit Validation; conditions: phospho-rpS6 immunofluorescence, 24 h; activity change, negative = inhibition: at 38.3 µM (top of the series);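 note: phospho-S6 Ser235/236 signal normalized to propidium iodide cell count per well; nearly all actives have a fitted effect of over 75% in size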
Potency is the fitted concentration of half-maximal effect.

Row | Compound | activity change, negative = inhibition [%] | Potency
1 | CCCS(=O)(=O)c1c(S(=O)(=O)CCC)c2cc(C(C)(C)C)ccn2c1C(=O)c1ccc(OC)c(OC)c1 | -100 | 
2 | Cc1ccccc1C(=O)N1CCN(CCc2ccccn2)CC1 | -100 | 
3 | COc1ccc(Cn2c(C(=O)O)c(CNCc3ccc(SC)cc3)c3ccc(OC)cc32)cc1 | -100 | 
4 | O=C(CC1(O)C(=O)N(CCc2ccccc2)c2ccc(Br)cc21)c1ccccc1O (configuration not stated) | 1.72 | 
5 | O=C(Nc1ccc(-c2cc(C(F)(F)F)nn2-c2ccccc2)cc1)c1cccc(F)c1 | -100 | 
6 | CN(c1ccccc1)S(=O)(=O)c1ccc(NC(=O)c2nc(S(C)(=O)=O)ncc2Cl)cc1 |  | 2070 nM (active)
7 | COc1cc(C(=O)NC(c2ccccc2Cl)c2cc(Cl)c3cccnc3c2O)cc(OC)c1OC (configuration not stated) | -100 | 
8 | CCn1c(CN2CCC(C)CC2)nc2cc(NC(=O)c3ccccc3[N+](=O)[O-])ccc21 | -100 | 
9 | Cc1ccc(C(=O)CC2(O)C(=O)N(Cc3ccccc3)c3ccccc32)c(C)c1 (configuration not stated) | -100 | 
10 | Cc1cccc(CSCCNC(=O)CN(c2ccccc2)S(=O)(=O)N(C)C)c1 | -100 | 
11 | COc1cc(Br)ccc1C1C(C(=O)Nc2ccc(C)cc2C)=C(C)Nc2nnnn21 (configuration not stated) | -100 | 
12 | CCC1CCc2nc3sc(C(=O)Nc4ccc(C)cc4)c(N)c3cc2C1 (configuration not stated) | -100 | 
13 | COCCCNC(=O)c1ccc(CSc2nc3cccnc3n2Cc2ccc(OC)cc2)cc1 | -100 | 
14 | CCOc1ccccc1NC(=O)Cn1nnc(C(=O)NCc2cccs2)c1N | -100 | 
15 | CCOc1ccccc1Nc1nc(-c2cccc(Cl)c2)c2c(n1)-c1ccccc1OC2 | -100 | 
16 | CC(=O)Nc1ccc(NC(=O)c2nc(S(=O)(=O)Cc3ccc(F)cc3)ncc2Cl)cc1 |  | 3290 nM (active)
17 | CCN(CC)c1ccc(NC(=O)CCS(=O)(=O)c2cccc3nsnc23)c(C)c1 | -100 | 
18 | O=C(Nc1ccc2nc(SCC(=O)N3CCCc4ccccc43)sc2c1)c1ccccc1F | -100 | 
19 | COc1ccc(S(=O)(=O)N(C(=O)c2ccncc2)c2ccc3oc(C)c(C(C)=O)c3c2)cc1 | -100 | 
20 | COc1cc(C(=O)n2nc(C)c(Sc3ccc(Cl)cc3)c2C)cc(OC)c1OC | -100 | 
21 | CN1CCN(C(CNC(=O)C(=O)Nc2cccc(Cl)c2)c2ccc3c(c2)OCO3)CC1 (configuration not stated) | -100 | 
22 | CCN(C(=O)C(NS(=O)(=O)c1ccc(Br)s1)c1ccccc1)c1ccc(C)c(C)c1 (configuration not stated) | -15.2 | 

From PubChem BioAssay AID651791 (National Center for Advancing Translational Sciences (NCATS), 2012)
